Source: PubChem BioAssay (EPA / NIEHS)
“And” between values parts separate entries of the source, which are not always exact repeats. Equal values may be shown once. Results filed as inconclusive are left out. Where a structure was tested more than once in an assay, its records may differ in their call. The source made the active and inactive calls. How the source made its calls, unless noted: active means hit-call score of the fitted dose curve at least 0.9, where 1 is the maximum; inactive means score below 0.9.

Assays:
[1] = molecular target: Retinoic acid receptor RXR-alpha (Homo sapiens) (UniProt P19793); experiment: OT_NURR1_NURR1RXRa_0480: Odyssey Thera (OT) 8-hour HEK293T Protein Complementation Assay for Nurr1/retinoid X receptor (RXR) (AID 2283385; active means hit-call score of the fitted dose curve at least 0.9, where 1 is the maximum)
Outline: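 Interaction of Nurr1 with RXRα read as reconstituted reporter fluorescence in a HEK293T fragment-complementation system, 8 h post-treatment; increase over DMSO baseline analysed.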

[2] = molecular target: Retinoic acid receptor RXR-alpha (Homo sapiens) (UniProt P19793); experiment: OT_NURR1_NURR1RXRa_1440: Odyssey Thera (OT) 24-hour HEK293T Protein Complementation Assay for Nurr1/retinoid X receptor (RXR) (AID 2283386; active means hit-call score of the fitted dose curve at least 0.9, where 1 is the maximum)
Outline: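 Gain in fluorescence, fitted relative to DMSO, reflects Nurr1–RXRα association in HEK293T cells after 24 h dosing. Bait and prey are each linked to a reporter-protein fragment that reassembles on interaction.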

[3] = molecular target: Peroxisome proliferator-activated receptor gamma (Homo sapiens) (UniProt P37231); experiment: OT_PPARg_PPARgSRC1_0480: Odyssey Thera (OT) 8-hour Protein-Complementation Assay for Peroxisome Proliferator-activated Receptor Gamma / SRC-1 Co-activator (AID 2283387; active means hit-call score of the fitted dose curve at least 0.9, where 1 is the maximum;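 further: nuclear to cytoplasmic split Venus YFP fluorescence ratio reporting PPARg SRC-1 interaction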)
Outline: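 Protein-fragment complementation of split Venus YFP reports PPARg/SRC-1 interaction in HEK293T (transfected 48 h before treatment), exposed 8 h. Readout: N/C fluorescence ratio at 488 nm from imaging, Draq5 for segmentation, positive fit relative to DMSO.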

[4] = molecular target: Peroxisome proliferator-activated receptor gamma (Homo sapiens) (UniProt P37231); experiment: OT_PPARg_PPARgSRC1_1440: Odyssey Thera (OT) 24-hour Protein-Complementation Assay for Peroxisome Proliferator-activated Receptor Gamma/ SRC-1 Co-activator (AID 2283388; active means hit-call score of the fitted dose curve at least 0.9, where 1 is the maximum;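 further: nuclear to cytoplasmic ratio of reconstituted Venus YFP fluorescence in fixed imaged cells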)
Outline: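 Readout is the 488 nm N/C fluorescence ratio from fixed, Draq5-stained HEK293T cells after 24 h compound exposure. Cells carried transiently transfected PPARg and SRC-1 fused to Venus fragments, transfected 48 h before treatment.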

[5] = CEETOX_H295R_11DCORT: CeeTox H295R High-throughput Steroidogenesis Assay for 11-Deoxycortisol (11DCORT) (AID 2283432); conditions: actives raise or lower the signal;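 on AC50: 11-deoxycortisol secreted into the medium measured by LC-MS/MS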
Outline: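 Human adrenal H295R cells were prestimulated with 10 uM forskolin for 48 h, then exposed to test chemical (0.1% DMSO final) for 48 h. Medium 11-deoxycortisol was quantified by MTBE extraction and HPLC-MS/MS; bidirectional fitting relative to DMSO.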

[6] = CEETOX_H295R_OHPREG: CeeTox H295R High-throughput Steroidogenesis Assay for OH-Pregnenolone (OHPREG) (AID 2283434); conditions: actives raise or lower the signal
Outline: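 Readout: HPLC-MS/MS of 17alpha-hydroxypregnenolone in medium after 48 h chemical exposure of H295R cells pretreated with forskolin. Values fitted bidirectionally relative to DMSO; chemicals reducing viability to 20–70% were retested after 10-fold dilution.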

[7] = CEETOX_H295R_ANDR: CeeTox H295R High-throughput Steroidogenesis Assay for Androstenedione (ANDR) (AID 2283436); conditions: actives raise or lower the signal
Outline: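 Steroidogenesis in H295R adrenal cells after 48 h dosing; androstenedione quantified by LC-MS/MS, with DMSO as negative control and baseline for bidirectional curve fitting.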

[8] = CEETOX_H295R_CORTIC: CeeTox H295R High-throughput Steroidogenesis Assay for Corticosterone (CORTIC) (AID 2283437); conditions: actives raise or lower the signal;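 further: corticosterone secreted into medium quantified by mass spectrometry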
Outline: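 Steps: seed H295R, adhere overnight; 10 uM forskolin 48 h; replace with chemical (0.1% DMSO) 48 h; extract medium with MTBE; quantify corticosterone by HPLC-MS/MS; score bidirectionally vs DMSO.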

[9] = CEETOX_H295R_CORTISOL: CeeTox H295R High-throughput Steroidogenesis Assay for Cortisol (AID 2283438); conditions: actives raise or lower the signal;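 further: cortisol secreted into medium quantified by LC-MS/MS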
Outline: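 Cortisol measured by HPLC-MS/MS after MTBE extraction of medium from H295R cells exposed 48 h to chemical (0.1% DMSO), following 48 h prestimulation with 10 uM forskolin. Viability assessed by MTT in the same wells.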

[10] = CEETOX_H295R_DOC: CeeTox H295R High-throughput Steroidogenesis Assay for DOC (AID 2283439); conditions: actives raise or lower the signal
Outline: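 11-Deoxycorticosterone quantified in medium by MTBE extraction and HPLC-MS/MS after 48 h chemical exposure (0.1% DMSO) of forskolin-primed (10 uM, 48 h) H295R cells. Same-well MTT viability; data fitted bidirectionally against DMSO.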

[11] = CEETOX_H295R_PROG: CeeTox H295R High-throughput Steroidogenesis Assay for Progesterone (PROG) (AID 2283442); conditions: actives raise or lower the signal
Outline: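 Progesterone secreted by human H295R cells was measured by LC-MS/MS following 48 h chemical exposure at 0.1% DMSO, preceded by 48 h forskolin (10 uM) stimulation. Same-well MTT viability; cytotoxic concentrations diluted 10- or 100-fold and retested.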

[12] = read-out: Fatty acid synthase (Homo sapiens) (UniProt P49327); experiment: LTEA_HepaRG_FASN: Life Technologies and Expression Analysis (LTEA) Assay for Fatty Acid Synthase (FASN) using HepaRG (AID 2283448); conditions: mRNA level, 48 h; actives raise or lower the signal;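 on AC50: differentiated human HepaRG liver cells in serum-free induction medium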
Outline: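 FASN transcript measured by TaqMan qRT-PCR, normalised to three housekeeping genes, after 48 h chemical exposure of HepaRG cells. Eight-point half-log series from 100 uM in 0.5% DMSO, duplicates; gain or loss fitted against vehicle.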

[13] = read-out: Cyclin D2 (CCND2), CCND2 (gene 894); experiment: LTEA_HepaRG_CCND2: Life Technologies and Expression Analysis (LTEA) Assay for Cyclin D2 (CCND2) using HepaRG (AID 2283449); conditions: mRNA level, 48 h; actives raise or lower the signal;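 further: CCND2 transcript measured by TaqMan qRT-PCR and normalised to three housekeeping genes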
Outline: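 In this HepaRG study, an eight-point concentration series (max 100 uM, 0.5% DMSO) is applied for 48 h. CCND2 mRNA change is derived by qRT-PCR normalised to ACTB, GAPDH and POLR2A.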

[14] = read-out: Cyclin Dependent Kinase Inhibitor 1A (CDKN1A), CDKN1A (gene 1026); experiment: LTEA_HepaRG_CDKN1A: Life Technologies and Expression Analysis (LTEA) Assay for Cyclin Dependent Kinase Inhibitor 1A (CDKN1A) using HepaRG (AID 2283450); conditions: mRNA level, 48 h; actives raise or lower the signal
Outline: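 Expression quantified by Fluidigm qRT-PCR with ACTB, GAPDH and POLR2A normalization, fitted bidirectionally against 0.5% DMSO. Cells: HepaRG, plated 48 h then treated 48 h in serum-free induction medium, top concentration 100 uM with half-log dilutions.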

[15] = read-out: Cyclin D1 (CCND1), CCND1 (gene 595); experiment: LTEA_HepaRG_CCND1: Life Technologies and Expression Analysis (LTEA) Assay for Cyclin D1 (CCND1) using HepaRG (AID 2283451); conditions: mRNA level, 48 h; actives raise or lower the signal;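 on AC50: differentiated human HepaRG liver cells in serum-free induction medium; TaqMan qRT-PCR transcript level normalised to ACTB GAPDH and POLR2A housekeeping genes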
Outline: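 Expression of CCND1 was quantified by qRT-PCR on Fluidigm arrays using ACTB, GAPDH and POLR2A as reference genes. HepaRG cultures, plated 48 h beforehand, were dosed for 48 h at up to 100 uM (half-log, 8 points) in 0.5% DMSO.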

[16] = read-out: catalase (CAT), CAT (gene 847); experiment: LTEA_HepaRG_CAT: Life Technologies and Expression Analysis (LTEA) Assay for catalase (CAT) using HepaRG (AID 2283452); conditions: mRNA level, 48 h; actives raise or lower the signal;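 on AC50: TaqMan qRT-PCR signal normalized to ACTB GAPDH and POLR2A housekeeping genes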
Outline: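 Differentiated HepaRG cells in serum-free induction medium were dosed 48 h in duplicate, eight half-log concentrations from 100 uM in 0.5% DMSO. Transcript measured by TaqMan qRT-PCR, normalised to ACTB/GAPDH/POLR2A, fitted bidirectionally against DMSO.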

[17] = CEETOX_H295R_OHPROG: CeeTox H295R High-throughput Steroidogenesis Assay for OH-Progesterone (OHPROG) (AID 2283435); conditions: actives raise or lower the signal
Outline: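 Medium steroid levels read by LC-MS/MS after 48 h chemical treatment (0.1% DMSO) of human adrenal H295R cells that had been forskolin-primed (10 uM, 48 h). Gain or loss fitted against DMSO; MTT cytotoxicity checked per well.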

Measured: AC50

Chain of Peroxisome proliferator-activated receptor gamma (Homo sapiens) (P37231 whole entry, looked up, the tested form may be a part): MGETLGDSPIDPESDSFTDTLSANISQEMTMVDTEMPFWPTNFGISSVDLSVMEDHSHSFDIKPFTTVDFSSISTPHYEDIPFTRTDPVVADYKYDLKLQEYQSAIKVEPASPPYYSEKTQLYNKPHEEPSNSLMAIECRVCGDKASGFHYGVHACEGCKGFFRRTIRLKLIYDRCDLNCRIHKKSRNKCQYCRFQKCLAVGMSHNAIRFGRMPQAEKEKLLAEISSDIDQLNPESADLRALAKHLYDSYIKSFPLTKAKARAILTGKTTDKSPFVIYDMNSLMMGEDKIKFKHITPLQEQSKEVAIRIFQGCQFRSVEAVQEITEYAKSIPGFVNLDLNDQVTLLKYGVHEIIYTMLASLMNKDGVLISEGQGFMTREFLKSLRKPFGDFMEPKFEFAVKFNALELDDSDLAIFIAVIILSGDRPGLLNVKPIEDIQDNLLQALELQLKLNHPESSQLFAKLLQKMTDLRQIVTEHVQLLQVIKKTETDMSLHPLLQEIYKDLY
Chain of Fatty acid synthase (Homo sapiens) (P49327 whole entry, looked up): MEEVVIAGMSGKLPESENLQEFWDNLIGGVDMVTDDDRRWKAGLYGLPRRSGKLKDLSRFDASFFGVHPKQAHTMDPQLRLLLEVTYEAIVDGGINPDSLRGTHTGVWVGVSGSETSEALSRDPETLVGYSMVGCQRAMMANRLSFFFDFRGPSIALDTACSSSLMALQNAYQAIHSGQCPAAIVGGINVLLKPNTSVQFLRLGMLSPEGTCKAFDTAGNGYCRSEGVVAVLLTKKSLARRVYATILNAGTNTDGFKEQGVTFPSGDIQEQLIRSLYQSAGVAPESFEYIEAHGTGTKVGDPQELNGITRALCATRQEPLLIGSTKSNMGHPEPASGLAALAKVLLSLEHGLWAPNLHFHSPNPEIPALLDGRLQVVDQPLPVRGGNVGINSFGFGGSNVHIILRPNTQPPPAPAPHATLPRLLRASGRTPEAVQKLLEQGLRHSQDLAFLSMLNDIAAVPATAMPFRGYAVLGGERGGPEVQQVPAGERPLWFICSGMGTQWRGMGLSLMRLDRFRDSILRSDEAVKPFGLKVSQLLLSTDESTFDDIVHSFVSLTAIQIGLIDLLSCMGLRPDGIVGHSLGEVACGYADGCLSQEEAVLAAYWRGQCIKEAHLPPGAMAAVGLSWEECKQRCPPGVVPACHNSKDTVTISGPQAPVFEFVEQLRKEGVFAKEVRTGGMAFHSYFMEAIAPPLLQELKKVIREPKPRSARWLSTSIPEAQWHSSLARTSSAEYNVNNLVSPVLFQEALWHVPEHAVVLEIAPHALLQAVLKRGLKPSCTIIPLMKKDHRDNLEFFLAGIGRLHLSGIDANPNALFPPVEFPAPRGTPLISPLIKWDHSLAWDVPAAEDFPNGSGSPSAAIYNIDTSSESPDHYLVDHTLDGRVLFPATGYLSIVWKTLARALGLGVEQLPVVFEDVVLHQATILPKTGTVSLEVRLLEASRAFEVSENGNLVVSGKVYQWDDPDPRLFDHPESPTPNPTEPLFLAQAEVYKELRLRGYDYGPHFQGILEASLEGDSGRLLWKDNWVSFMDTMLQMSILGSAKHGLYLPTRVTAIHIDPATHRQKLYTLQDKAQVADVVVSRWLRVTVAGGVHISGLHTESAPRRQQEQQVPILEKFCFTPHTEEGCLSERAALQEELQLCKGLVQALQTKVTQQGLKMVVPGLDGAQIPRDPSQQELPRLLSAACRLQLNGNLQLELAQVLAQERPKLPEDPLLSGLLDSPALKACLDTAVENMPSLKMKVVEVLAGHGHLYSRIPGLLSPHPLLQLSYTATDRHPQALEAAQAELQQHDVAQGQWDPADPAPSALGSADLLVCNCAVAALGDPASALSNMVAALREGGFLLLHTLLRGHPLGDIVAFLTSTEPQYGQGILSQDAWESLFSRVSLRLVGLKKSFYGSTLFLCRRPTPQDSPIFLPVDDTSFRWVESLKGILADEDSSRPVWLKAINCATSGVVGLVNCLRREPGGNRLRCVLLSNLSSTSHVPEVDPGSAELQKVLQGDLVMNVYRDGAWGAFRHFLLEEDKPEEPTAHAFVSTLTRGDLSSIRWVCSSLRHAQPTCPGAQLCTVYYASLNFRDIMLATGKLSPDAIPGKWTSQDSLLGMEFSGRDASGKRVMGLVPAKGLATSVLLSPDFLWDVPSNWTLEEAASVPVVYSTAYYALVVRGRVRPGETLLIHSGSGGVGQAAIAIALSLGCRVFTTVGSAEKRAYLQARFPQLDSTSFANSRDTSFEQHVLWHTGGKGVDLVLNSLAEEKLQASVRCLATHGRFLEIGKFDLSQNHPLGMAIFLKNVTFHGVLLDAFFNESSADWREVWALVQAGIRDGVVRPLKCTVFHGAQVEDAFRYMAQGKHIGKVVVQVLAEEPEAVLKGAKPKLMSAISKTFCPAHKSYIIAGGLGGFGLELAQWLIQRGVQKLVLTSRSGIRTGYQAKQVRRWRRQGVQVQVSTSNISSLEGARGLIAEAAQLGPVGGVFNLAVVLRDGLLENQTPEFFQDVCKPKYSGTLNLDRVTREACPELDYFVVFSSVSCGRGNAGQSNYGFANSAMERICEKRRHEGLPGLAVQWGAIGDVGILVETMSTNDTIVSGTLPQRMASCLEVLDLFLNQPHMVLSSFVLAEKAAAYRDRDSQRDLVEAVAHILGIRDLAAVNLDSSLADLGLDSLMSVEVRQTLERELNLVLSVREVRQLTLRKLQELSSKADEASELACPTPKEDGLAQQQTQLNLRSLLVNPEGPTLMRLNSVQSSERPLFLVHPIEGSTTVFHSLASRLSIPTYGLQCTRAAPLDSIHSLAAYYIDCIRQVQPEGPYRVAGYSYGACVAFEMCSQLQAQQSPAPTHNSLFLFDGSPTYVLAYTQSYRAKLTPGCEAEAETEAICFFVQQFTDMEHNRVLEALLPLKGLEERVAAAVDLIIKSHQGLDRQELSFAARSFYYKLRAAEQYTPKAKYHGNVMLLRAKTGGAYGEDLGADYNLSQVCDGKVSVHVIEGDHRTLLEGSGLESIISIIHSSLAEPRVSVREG
Chain of Retinoic acid receptor RXR-alpha (Homo sapiens) (P19793 whole entry, looked up, the tested form may be a part): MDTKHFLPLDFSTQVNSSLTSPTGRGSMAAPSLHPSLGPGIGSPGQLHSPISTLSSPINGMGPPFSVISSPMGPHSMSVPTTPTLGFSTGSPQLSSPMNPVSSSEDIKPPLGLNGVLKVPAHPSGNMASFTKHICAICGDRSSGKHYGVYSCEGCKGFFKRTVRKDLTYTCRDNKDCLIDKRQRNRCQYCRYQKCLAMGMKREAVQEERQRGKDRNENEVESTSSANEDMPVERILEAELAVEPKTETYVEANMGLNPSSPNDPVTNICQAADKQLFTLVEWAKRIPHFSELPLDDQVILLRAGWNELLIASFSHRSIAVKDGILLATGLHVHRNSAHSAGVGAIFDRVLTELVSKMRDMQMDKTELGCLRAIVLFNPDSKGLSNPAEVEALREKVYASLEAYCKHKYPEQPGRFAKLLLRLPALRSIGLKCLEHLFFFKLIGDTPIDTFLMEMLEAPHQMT

Oc1ccc(Cl)cc1Cc1ccccc1
active: [5] 77.7 µM | [7] 78 µM | [10] 39.9 µM | [12] 87.9 µM and 74.3 µM and 81.6 µM | [15] 50.5 µM
inactive: [1] | [2] | [3] | [4] | [6] | [8] | [9] | [11] | [13] | [14] | [15] | [16]

O=C(O)COc1ccc(Cl)cc1Cl
not listed: [3] | [4] | [7]
inactive: all other assays above

CCC(C)(NC(=O)c1cc(Cl)c(C)c(Cl)c1)C(=O)CCl (centres undefined)
active: [15] 77.8 µM | [16] 71 µM
inactive: [1] | [3] | [4] | [12] | [13] | [14]
